These results are taken from PubChem BioAssay (NCI).

A short description of this test: NCI Yeast Anticancer Drug Screen. Data for the mlh1 strain (AID 171).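 Further: 0% = growth of vehicle-treated control cultures of the same strain.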 The following applies: S. cerevisiae mlh1 strain growth inhibition, stronger effect = higher value. As to the method: Growth inhibition of yeast strains with defined genetic alterations is measured as a screen for potential anti-cancer activity. Selected strains with alterations in DNA damage repair or cell cycle control were exposed to compounds and growth inhibition was measured relative to vehicle treated controls. The strain used in this assay is mlh1

The panel holds about 79,000 compounds, 15% with a hit somewhere; the sample as a whole holds those more often. Values without a mark were called inactive. Activity calls are given as the source filed them. No stated cut-off is given here; in the data, active means growth inhibition above about 70%; inactive means the rest.

Consider `Cc1ccc(Nc2n[nH]c(=S)s2)c(C)c1`, for which the growth inhibition was -9% (at 1.2 µM); 6% (at 3.7 µM); 19% (at 11.0 µM); 64% (at 33.0 µM); 89% (active) (at 100.0 µM).
In the same order, the values of `O=[N+]([O-])c1ccc2nc(=S)[nH]n2c1` are 7%, -5%, -3%, -2% and 26%.
The matching figures for `CCCCCCCCCCCCCCN`: -3%, 8%, 2%, 16% and 98% (active).
In the same order, the values of `CN(N=O)C(=O)Nc1ccc(C(=O)O)cc1` are -6%, 1%, -1%, -21% and -12%.
As to `CCCCCCCCCCCCCCCCCCNC(=S)/N=C/c1c(O)c2ccccc2[nH]c1=O`, the growth inhibition (at 1.2 µM) is 0%; the growth inhibition (at 3.7 µM) was -2%; the growth inhibition (at 11.0 µM) is -3%; the growth inhibition (at 33.0 µM) was -4%; the growth inhibition (at 100.0 µM) is -4%.
Turning to `O=P(C(=S)Nc1c(Cl)cccc1Cl)(c1ccccc1)c1ccccc1`, the growth inhibition was 10% (at 1.2 µM); 10% (at 3.7 µM); 0% (at 11.0 µM); 6% (at 33.0 µM); 95% (active) (at 100.0 µM).
On to `CC(=O)O[C@H]1CC[C@@]2(C)C(=CC[C@@H]3C2CC[C@]2(C)C(=O)NC(=O)CC32)C1` (stereo not given in full), for which the growth inhibition (at 1.2 µM) was 1%; the growth inhibition (at 3.7 µM) is 17%; the growth inhibition (at 11.0 µM) was 57%; the growth inhibition (at 33.0 µM) was 75% (active); the growth inhibition (at 100.0 µM) was 64%.
The matching figures for `CCCCN(CCC#N)c1ccc(/C=C/c2ccnc3ccccc23)cc1`: -3%, -6%, 10%, 55% and 76% (active).
